# Reference: PubChem BioAssay (Tox21)
# Records with an inconclusive call do not appear. Values without a mark were called inactive. Calls come from the whole dose curve; as a rule, active = well fitted activation curve with a large enough effect in the signal ratio in the repeat runs, with a control signal flat (not every such curve was filed as active); inconclusive = weak or mixed curves; inactive = flat fitted curve, though single readings scatter; the % refers to the signal ratio.
# Assay: qHTS assay for small molecule activators of the heat shock response signaling pathway (AID 743210)
# Settings: HeLa HSE-bla reporter, beta-lactamase ratio, 5 h; series mostly up to 62.6 µM; activation: at the top concentration
# How it was run: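 Heat shock element–beta-lactamase HeLa reporter cells; qHTS with compounds for 5 h at 37 C; detection by FRET substrate fluorescence after 2.5 h at RT.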
# % is set by controls: 0 for no effect and ±100 for the full control effect.
row,Structure (SMILES),activation
1,CC(C=O)Cc1ccc2c(c1)OCO2 (stereo not given),-0.829%
2,C[C@]12CC[C@H]3[C@@H](CCC4=CC(=O)CC[C@@]43C)[C@@H]1CC[C@@H]2C(=O)O,-1.19%
3,CC1CCC(=O)O1 (stereo not given),-1.37%
4,CC1=C(C(=O)O)N2C(=O)[C@@H](N)[C@H]2SC1,1.17% [at 29.1 µM]
5,COc1cccc2c1cc([N+](=O)[O-])c1c(C(=O)O)cc3c(c12)OCO3,-0.271%
6,O=C(CCN1CC1)OCC(CO)(COC(=O)CCN1CC1)COC(=O)CCN1CC1,-0.135%
7,Fc1ccc(C2(Cn3cncn3)OC2c2ccccc2Cl)cc1 (stereo not given),-0.138%
8,CC(C(O)c1ccccc1)N(C)C/C=C/c1ccccc1 (stereo not given),-0.175%
9,CC1(C(=O)Nc2ccc(O)c(Cl)c2Cl)CCCCC1,1.5%
10,O=C(Nc1ccccc1)N(Cc1ccc(Cl)cc1)C1CCCC1,1.69%
11,O=C1CN2CCOC2(c2ccccc2Cl)c2cc(Cl)ccc2N1 (stereo not given),-0.446%
12,CCNc1nc(NC(C)C)nc(OC)n1,-1.53%
13,NC1=NC(=O)C(c2ccccc2)O1 (stereo not given),-0.48%
14,CCOC(=O)C1(c2ccccc2)CCN(CCc2ccc(N)cc2)CC1,-0.525%
15,CCOC(=O)C(c1c(O)c2ccccc2oc1=O)c1c(O)c2ccccc2oc1=O,3.1%
16,CC1COC2(c3ccccc3Cl)c3cc(Cl)ccc3NC(=O)CN12 (stereo not given),-0.6%
17,COc1cccc(C(=O)NN(C(=O)c2cc(C)cc(C)c2)C(C)(C)C)c1C,1.71%
18,O=S(=O)(O)C(F)(F)C(F)(F)C(F)(F)C(F)(F)C(F)(F)C(F)(F)F,-0.248%
19,CN1CCC(N(Cc2ccccc2)c2ccccc2)CC1,-0.117%
20,Clc1ccccc1N1CCNCC1,2.1%
